Data as given in PubChem BioAssay AID1159580 (chemical genetic matrix, 2015).
Out of some 5,500 compounds screened, about 2,000 (36%) were called active. Roughly 18% stayed inconclusive and do not appear here. Some of the results follow. A number with no mark means an inactive call. No stated cut-off is given here; in the data, active means normalized growth mostly below about 0.91 (no sharp cut-off); inconclusive means no clear call, values can overlap the other calls; inactive means mostly above about 0.92.

Experiment: chemical genetic growth profiling, strain panel (AID 1159580);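 further: tested at 20 µM; growth read once vehicle control cultures reached saturation at 30 °C; 1 = growth at the plate median or of vehicle wells; lower values mean less growth of the strain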
Conditions: growth OD

In the case of `COP(=S)(OC)SCn1nnc2ccccc2c1=O`, the normalized growth (S. cerevisiae deletion strains, locus YJR075W, strain HOC1, hits give low values) is reported as 0.975, the normalized growth (S. cerevisiae deletion strains, locus YKL009W, strain mrt4, hits give low values) is reported as 0.866 (active) and the normalized growth (S. cerevisiae deletion strains, locus YKL068W, hits give low values) is reported as 0.995. The normalized growth (S. cerevisiae deletion strains, locus YKL085W, strain MDH1 (second series), hits give low values) was 0.985, the normalized growth (S. cerevisiae deletion strains, locus YKL085W, strain MDH1, hits give low values) was 0.985 and the normalized growth (S. cerevisiae deletion strains, locus YKL160W, strain elf1, hits give low values) was 0.989. It also gave a normalized growth (S. cerevisiae deletion strains, locus YKL190W, strain CNB1, hits give low values) of 0.976, a normalized growth (S. cerevisiae deletion strains, locus YKR001C, strain vps1, hits give low values) of 0.969 and a normalized growth (S. cerevisiae deletion strains, locus YKR026C, strain gcn3, hits give low values) of 1.01. For the same compound, the normalized growth (S. cerevisiae deletion strains, locus YKR091W, strain srl3, hits give low values) was 1.01, the normalized growth (S. cerevisiae deletion strains, locus YLL001W, strain dnm1, hits give low values) was 1.01 and the normalized growth (S. cerevisiae deletion strains, locus YLL026W, hits give low values) was 0.999. The normalized growth (S. cerevisiae deletion strains, locus YLL041C, strain sdh2, hits give low values) was 1, the normalized growth (S. cerevisiae deletion strains, locus YLR027C, strain aat2, hits give low values) was 0.996 and the normalized growth (S. cerevisiae deletion strains, locus YLR039C, strain RIC1, hits give low values) was 0.974. For the same compound, the normalized growth (S. cerevisiae deletion strains, locus YLR058C, strain SHM2, hits give low values) was 0.971, the normalized growth (S. cerevisiae deletion strains, locus YLR102C, strain apc9, hits give low values) was 0.98 and the normalized growth (S. cerevisiae deletion strains, locus YLR113W, strain HOG1, hits give low values) was 1.01. For the same compound, the normalized growth (S. cerevisiae deletion strains, locus YLR221C, strain rsa3, hits give low values) was 0.971, the normalized growth (S. cerevisiae deletion strains, locus YLR258W, strain gsy2, hits give low values) was 1 and the normalized growth (S. cerevisiae deletion strains, locus YLR262C, strain YPT6 (second series), hits give low values) was 0.96. It also gave a normalized growth (S. cerevisiae deletion strains, locus YLR262C, strain YPT6, hits give low values) of 0.941, a normalized growth (S. cerevisiae deletion strains, locus YLR268W, strain sec22, hits give low values) of 0.963 and a normalized growth (S. cerevisiae deletion strains, locus YLR320W, strain mms22, hits give low values) of 1. It also gave a normalized growth (S. cerevisiae deletion strains, locus YLR330W, strain CHS5, hits give low values) of 0.981, a normalized growth (S. cerevisiae deletion strains, locus YLR342W, strain FKS1 (second series), hits give low values) of 0.921 and a normalized growth (S. cerevisiae deletion strains, locus YLR342W, strain FKS1, hits give low values) of 0.986. For the same compound, the normalized growth (S. cerevisiae deletion strains, locus YLR357W, strain rsc2, hits give low values) was 0.885, the normalized growth (S. cerevisiae deletion strains, locus YLR370C, strain arc18, hits give low values) was 1.02 and the normalized growth (S. cerevisiae deletion strains, locus YLR371W, strain rom2, hits give low values) was 0.98. For the same compound, the normalized growth (S. cerevisiae deletion strains, locus YLR384C, strain iki3, hits give low values) was 0.993, the normalized growth (S. cerevisiae deletion strains, locus YLR418C, strain cdc73, hits give low values) was 0.985 and the normalized growth (S. cerevisiae deletion strains, locus YML016C, strain PPZ1, hits give low values) was 0.981. It also gave a normalized growth (S. cerevisiae deletion strains, locus YML032C, strain rad52, hits give low values) of 0.977, a normalized growth (S. cerevisiae deletion strains, locus YML120C, strain ndi1, hits give low values) of 1.01 and a normalized growth (S. cerevisiae deletion strains, locus YML124C, strain tub3, hits give low values) of 0.999. It also gave a normalized growth (S. cerevisiae deletion strains, locus YMR058W, strain fet3, hits give low values) of 0.974, a normalized growth (S. cerevisiae deletion strains, locus YMR078C, strain ctf18, hits give low values) of 0.981 and a normalized growth (S. cerevisiae deletion strains, locus YMR125W, strain sto1, hits give low values) of 1.01. For the same compound, the normalized growth (S. cerevisiae deletion strains, locus YMR129W, hits give low values) was 1.01, the normalized growth (S. cerevisiae deletion strains, locus YMR205C, strain PFK2, hits give low values) was 1.03 and the normalized growth (S. cerevisiae deletion strains, locus YMR223W, strain ubp8, hits give low values) was 0.962. The normalized growth (S. cerevisiae deletion strains, locus YMR231W, strain pep5, hits give low values) was 0.969, the normalized growth (S. cerevisiae deletion strains, locus YMR263W, strain SAP30, hits give low values) was 0.95 and the normalized growth (S. cerevisiae deletion strains, locus YMR307W, strain GAS1, hits give low values) was 0.993. It also gave a normalized growth (S. cerevisiae deletion strains, locus YNL067W, strain RPL9B, hits give low values) of 0.941, a normalized growth (S. cerevisiae deletion strains, locus YNL071W, strain lat1, hits give low values) of 0.98 and a normalized growth (S. cerevisiae deletion strains, locus YNL128W, strain TEP1, hits give low values) of 0.954. For the same compound, the normalized growth (S. cerevisiae deletion strains, locus YNL153C, strain GIM3, hits give low values) was 0.974, the normalized growth (S. cerevisiae deletion strains, locus YNL183C, strain NPR1, hits give low values) was 0.891 and the normalized growth (S. cerevisiae deletion strains, locus YNL209W, strain ssb2, hits give low values) was 1.01. It also gave a normalized growth (S. cerevisiae deletion strains, locus YNL233W, strain BNI4, hits give low values) of 0.975, a normalized growth (S. cerevisiae deletion strains, locus YNL248C, strain rpa49, hits give low values) of 0.951 and a normalized growth (S. cerevisiae deletion strains, locus YNL250W, strain rad50, hits give low values) of 0.978. For the same compound, the normalized growth (S. cerevisiae deletion strains, locus YNL271C, strain bni1, hits give low values) was 0.977, the normalized growth (S. cerevisiae deletion strains, locus YNL298W, strain CLA4, hits give low values) was 0.959 and the normalized growth (S. cerevisiae deletion strains, locus YNL307C, strain MCK1, hits give low values) was 0.995. It also gave a normalized growth (S. cerevisiae deletion strains, locus YNL322C, strain KRE1 (second series), hits give low values) of 1, a normalized growth (S. cerevisiae deletion strains, locus YNL322C, strain KRE1, hits give low values) of 0.979 and a normalized growth (S. cerevisiae deletion strains, locus YNR049C, strain mso1, hits give low values) of 1.01. The normalized growth (S. cerevisiae deletion strains, locus YNR052C, strain pop2, hits give low values) was 0.99, the normalized growth (S. cerevisiae deletion strains, locus YOL006C, strain TOP1, hits give low values) was 0.829 and the normalized growth (S. cerevisiae deletion strains, locus YOL012C, strain htz1) was 1.5. The normalized growth (S. cerevisiae deletion strains, locus YOL147C, strain pex11, hits give low values) was 0.99, the normalized growth (S. cerevisiae deletion strains, locus YOR001W, strain rrp6, hits give low values) was 0.973 and the normalized growth (S. cerevisiae deletion strains, locus YOR061W, strain CKA2, hits give low values) was 0.955. For the same compound, the normalized growth (S. cerevisiae deletion strains, locus YOR069W, strain VPS5, hits give low values) was 0.992, the normalized growth (S. cerevisiae deletion strains, locus YOR070C, strain gyp1, hits give low values) was 0.986 and the normalized growth (S. cerevisiae deletion strains, locus YOR080W, strain dia2, hits give low values) was 0.998. It also gave a normalized growth (S. cerevisiae deletion strains, locus YOR083W, strain WHI5, hits give low values) of 0.976, a normalized growth (S. cerevisiae deletion strains, locus YOR106W, strain vam3, hits give low values) of 0.918 and a normalized growth (S. cerevisiae deletion strains, locus YOR136W, strain idh2, hits give low values) of 1.01. It also gave a normalized growth (S. cerevisiae deletion strains, locus YOR144C, strain elg1, hits give low values) of 0.988, a normalized growth (S. cerevisiae deletion strains, locus YOR184W, strain ser1, hits give low values) of 0.951 and a normalized growth (S. cerevisiae deletion strains, locus YOR231W, strain MKK1, hits give low values) of 0.985. It also gave a normalized growth (S. cerevisiae deletion strains, locus YOR265W, strain rbl2, hits give low values) of 1, a normalized growth (S. cerevisiae deletion strains, locus YOR270C, strain vph1, hits give low values) of 0.858 and a normalized growth (S. cerevisiae deletion strains, locus YOR290C, strain snf2, hits give low values) of 0.976. For the same compound, the normalized growth (S. cerevisiae deletion strains, locus YOR316C, strain cot1, hits give low values) was 0.971, the normalized growth (S. cerevisiae deletion strains, locus YPL051W, strain arl3, hits give low values) was 0.973 and the normalized growth (S. cerevisiae deletion strains, locus YPL055C, strain LGE1, hits give low values) was 0.951. For the same compound, the normalized growth (S. cerevisiae deletion strains, locus YPL078C, strain atp4, hits give low values) was 0.992, the normalized growth (S. cerevisiae deletion strains, locus YPL106C, strain sse1, hits give low values) was 1.02 and the normalized growth (S. cerevisiae deletion strains, locus YPL240C, strain hsp82, hits give low values) was 1.01. For the same compound, the normalized growth (S. cerevisiae deletion strains, locus YPL241C, strain CIN2, hits give low values) was 0.978, the normalized growth (S. cerevisiae deletion strains, locus YPL256C, strain CLN2, hits give low values) was 1 and the normalized growth (S. cerevisiae deletion strains, locus YPR119W, strain clb2, hits give low values) was 0.994. The normalized growth (S. cerevisiae deletion strains, locus YPR141C, strain kar3, hits give low values) was 0.969, the normalized growth (S. cerevisiae deletion strains, locus YPR163C, strain tif3, hits give low values) was 0.99 and the normalized growth (S. cerevisiae deletion strains, locus YPR167C, strain met16, hits give low values) was 0.981. It also gave a normalized growth (S. cerevisiae deletion strains, strain wtn01, hits give low values) of 0.981 and a normalized growth (S. cerevisiae strains, strain wild type, hits give low values) of 0.977.
